Measured values taken from PubChem BioAssay.
Active and inactive are the calls of the source.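 The calls were made as follows, unless noted: active = inhibition above 20% together with a positive visual image hit; inconclusive = visual image hit but inhibition not above 20%; inactive = no visual image hit.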

Columns and labels:
[1] = inhibitors of TNFa-induced NFkB p65 translocation, primary screen, imaging, HUVEC, MLSMR starter and 10KST1 sets (AID 438); conditions: HUVEC TNFa-induced p65 nuclear translocation; cell count: measured here: nuclei count (cytotoxicity indicator), at 2.08 µM; inhibition: at 2 µM, stronger effect = higher value, 0% TNFa-plus-vehicle, 100% no-TNFa wells;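 also: compound added about 3h40 before a 20 min TNFalpha stimulation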;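 as to inhibition: signal is the nuclear over cytoplasmic p65 intensity ratio per well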
[2] = inhibitors of mutant huntingtin aggregation, primary screen, imaging, exon1htt(103Q)mCFP cells, high-content imaging (AID 483;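 active = visual image review flags a hit and inhibition of aggregation exceeds 20%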;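 also: compound exposure lasted 3 days before fixation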;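 as to nuclei count: percent of the per-plate median nuclei count of sample wells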); conditions: exon1htt(103Q)mCFP cell line, aggregate imaging, at 2 µM; inhibition of aggregation: stronger effect = higher value; nuclei count: measured here: cell count, toxicity
[3] = inhibitors of E-selectin induction by TNFa, primary screen, imaging, HUVEC, immunofluorescence, MLSMR starter and 10KST1 sets (AID 487;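 active = visually confirmed hit in the image check and inhibition above 20%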;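 as to inhibition: signal is fraction of cell area covered by stained E-selectin grains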;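 as to nuclei count: 100% = median nuclei count of all wells on the same plate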); conditions: HUVEC TNFalpha-induced E-selectin immunofluorescence imaging, at 2 µM; inhibition: stronger effect = higher value; nuclei count: measured here: cell number, toxicity
[4] = target: Voltage-gated potassium channel subunit beta-2 (Rattus norvegicus) (UniProt P62483); experiment: KvBeta enzyme negative modulators, primary screen, biochemical, NADPH fluorescence (AID 622;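 active = fluorescence slope higher than the sample average by over 3 SD, cut at about -0.22 in these data, passing the limit was not always enough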;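 also: slope of raw intensity against log time taken from 70 to 1610 s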); conditions: recombinant KvBeta, 4-cyanobenzaldehyde reduction, at 10 µM, stronger effect = higher value
Sequence of Voltage-gated potassium channel subunit beta-2 (Rattus norvegicus) (P62483 whole entry, looked up): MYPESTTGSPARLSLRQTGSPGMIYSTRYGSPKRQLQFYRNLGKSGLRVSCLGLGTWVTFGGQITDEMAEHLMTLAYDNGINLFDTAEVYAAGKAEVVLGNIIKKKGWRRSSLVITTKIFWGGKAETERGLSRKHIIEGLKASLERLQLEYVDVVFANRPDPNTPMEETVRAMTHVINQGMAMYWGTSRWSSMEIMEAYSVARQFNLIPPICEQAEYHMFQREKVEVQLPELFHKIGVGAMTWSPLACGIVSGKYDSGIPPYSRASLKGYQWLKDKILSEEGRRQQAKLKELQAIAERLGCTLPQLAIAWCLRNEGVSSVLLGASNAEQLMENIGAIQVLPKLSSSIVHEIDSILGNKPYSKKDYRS

[5] = target: Voltage-gated potassium channel subunit beta-2 (Rattus norvegicus) (UniProt P62483); experiment: KvBeta positive modulators, primary screen, biochemical, NADPH fluorescence (AID 623;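 active = NADPH fluorescence slope more negative than the mean of all samples by about 3 SD, 99.7% confidence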;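 also: fluorescence intensity change per second fitted from 20 to 320 s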); conditions: Recombinant KvBeta, NADPH fluorescence decrease slope, 10 min; at 10 µM; stronger effect = lower value
[6] = target: Alpha-2C adrenergic receptor (Homo sapiens) (UniProt P18825); experiment: modulators of alpha2C/GIRK thallium flux, primary screen, cell-based, HEK293 alpha2C/GIRK1/2 (AID 624;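 active = fluorescence slope after compound addition differing from the mean of all screened samples at 99.7% confidence, in either direction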;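 also: slope of fluorescence ratio to pre-addition baseline per second over 15 to 24 s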); conditions: thallium flux BTC fluorescence, at 10 µM, actives lie on both sides
Sequence of Alpha-2C adrenergic receptor (Homo sapiens) (P18825 whole entry, looked up): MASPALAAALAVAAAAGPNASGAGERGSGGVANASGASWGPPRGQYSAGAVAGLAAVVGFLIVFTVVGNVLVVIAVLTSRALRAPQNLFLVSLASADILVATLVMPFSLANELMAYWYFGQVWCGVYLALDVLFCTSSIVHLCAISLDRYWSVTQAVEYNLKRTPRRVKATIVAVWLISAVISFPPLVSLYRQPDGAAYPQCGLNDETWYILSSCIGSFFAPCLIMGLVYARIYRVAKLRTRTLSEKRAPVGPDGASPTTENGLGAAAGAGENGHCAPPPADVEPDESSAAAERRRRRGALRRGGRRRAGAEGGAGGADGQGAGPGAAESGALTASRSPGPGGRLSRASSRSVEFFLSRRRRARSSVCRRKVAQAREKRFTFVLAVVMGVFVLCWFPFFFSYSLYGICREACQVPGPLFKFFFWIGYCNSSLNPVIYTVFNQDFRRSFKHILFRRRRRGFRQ

[7] = inhibitors of Sendai virus-induced IRF3 signaling, primary screen, TLR/RLR signaling modifier project, cell-based, Sendai virus stimulus, luciferase, 10K MLSCN set (AID 602276;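 active = inhibition at or above 50% at 10 µM; inactive = inhibition below 50%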;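 also: firefly luciferase from ISG56 promoter only with Renilla not read in this screen; 0% = Sendai virus plus DMSO and 100% = medium plus DMSO without virus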); conditions: HEK293 RL24 IRF3 luciferase reporter, at 10 µM, stronger effect = higher value
[8] = inhibitors of poly I:C-induced TLR3 signaling, primary screen, cell-based, poly I:C stimulus, luciferase, 10K MLSCN set (AID 602277;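 active = inhibition of the reporter signal at or above 50%; inactive = inhibition below 50%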); conditions: HEK293-TLR3 RL24 IRF3 luciferase reporter, at 10 µM, stronger effect = higher value

SMILES | cell count [1] | inhibition [1] | inhibition of aggregation [2] | nuclei count [2] [%] | inhibition [3] | nuclei count [3] [%] | fluorescence slope [4] | NADPH fluorescence slope [5] | slope [6] | inhibition [7] | inhibition [8]
CCOc1ccc(NCCC(=O)c2ccc3c(c2)OCO3)cc1 | 624 | -5.4% (inactive) | 29.9% (inactive) | 96.9 | 0% (inactive) | 103 | -0.326 (inactive) | 8.4e-06 (inactive) | 0.00304 (inactive) | 2.87% (inactive) | 12.5% (inactive)
CCn1cc(SCC(=O)NCC2CCCO2)c2ccccc21 (centres undefined) | 692 | -20.6% (inactive) | 8.9% (inactive) | 112 | -8.7% (inactive) | 102 | -0.4 (inactive) | -4.5e-05 (inactive) | 0.00573 (inactive) | 3.88% (inactive) | 15.1% (inactive)
CCn1cc(C2=NOC(C(=O)Nc3c(C)nn(Cc4ccc(F)cc4)c3C)C2)c(C)n1 (centres undefined) | 766 | -12.2% (inactive) | -18.1% (inactive) | 105 | -34.2% (inactive) | 94.7 | -0.581 (inactive) | -2.9e-05 (inactive) | 0.00617 (inactive) | 12.3% (inactive) | 11.4% (inactive)
Oc1ccc(C=Nc2cccc3ncccc23)c(O)c1 | 682 | -40.5% (inactive) | -10% (inactive) | 111 | -138% (inactive) | 118 | -0.483 (inactive) | -2.5e-05 (inactive) | 0.00472 (inactive) | 11.3% (inactive) | 17.3% (inactive)
Cc1ccc(-c2nc3cc(NC(=O)C(C)C)ccc3o2)cc1 | 290 | -6.7% (inactive) | 14.3% (inactive) | 98.3 | 29.7% (inactive) | 87.7 | -0.319 (inactive) | -3e-05 (inactive) | 0.0055 (inactive) | -10.9% (inactive) | -66.2% (inactive)
CCC12CN3CC(CC)(CN(C1)C3c1ccc(OC(C)C)cc1)C2=O (centres undefined) | 692 | 12.1% (inactive) | 10.5% (inactive) | 93.2 | -15.2% (inactive) | 94.3 | -0.528 (inactive) | -0.000143 (inactive) | 0.0058 (inactive) | 8.78% (inactive) | 15.9% (inactive)
O=C(NS(=O)(=O)c1ccc(NC(=O)C2CCCO2)cc1)c1ccccc1 (centres undefined) | 577 | -6% (inactive) | 2.1% (inactive) | 110 | -46.8% (inactive) | 125 | -0.328 (inactive) | -5.2e-05 (inactive) | 0.00463 (inactive) | 11.4% (inactive) | 17.7% (inactive)
CCOc1ccc2c(O)csc2c1 | 393 | 2% (inactive) | 7.4% (inactive) | 109 | 7.7% (inactive) | 103 | -0.371 (inactive) | -4.2e-05 (inactive) | 0.0033 (inactive) | 8.13% (inactive) | 10.6% (inactive)
Cn1c(=O)[nH]c(=O)c2c1nc(N1CCCCC1)n2CCSc1ncccn1 | 637 | -11.8% (inactive) | -16.6% (inactive) | 93 | -20.6% (inactive) | 122 | -0.438 (inactive) | -6.7e-05 (inactive) | 0.00492 (inactive) | 10% (inactive) | 25.5% (inactive)
CC1CCCCC1NC(=O)Cn1ncc2ccccc21 (centres undefined) | 827 | -6.9% (inactive) | 10.9% (inactive) | 94 | -81.1% (inactive) | 123 | -0.555 (inactive) | -4.8e-05 (inactive) | 0.00699 (inactive) | 11.9% (inactive) | 34.8% (inactive)
COc1ccc(-c2nnc(SCC(=O)N3CCOCC3)o2)cc1OC | 603 | 19% (inactive) | -39.9% (inactive) | 86.5 | 38.5% (inactive) | 78.3 | -0.54 (inactive) | 1.3e-05 (inactive) | 0.0068 (inactive) | -13.3% (inactive) | 4.93% (inactive)
COc1ccc(N2CCN(C(=O)CCNS(=O)(=O)c3ccc(Br)s3)CC2)cc1 | 338 | 2.9% (inactive) | -0.1% (inactive) | 101 | -297% (inactive) | 108 | -0.423 (inactive) | -0.000118 (inactive) | 0.00529 (inactive) | 7.87% (inactive) | 12.4% (inactive)
CCOC(=O)c1ccc(NC(=O)CSc2nnc(COc3ccccc3)n2C)cc1 | 393 | 2.5% (inactive) | -6.7% (inactive) | 97.5 | -25.8% (inactive) | 122 | -0.455 (inactive) | -5e-05 (inactive) | 0.00289 (inactive) | -1.67% (inactive) | 29% (inactive)
O=c1[nH]c(Nc2ccccc2)cc2ccccc12 | 526 | -14.6% (inactive) | -7.1% (inactive) | 101 | -33.7% (inactive) | 96.7 | -0.132 (inactive) | 1.3e-05 (inactive) | 0.00342 (inactive) | 7.19% (inactive) | 7.53% (inactive)
